High-throughput results: PubChem, National Center for Advancing Translational Sciences (NCATS)
The list is not random: actives were taken first. Their share in the collection is about 21%.
SARS PLpro yeast: qHTS of Yeast-based Assay for SARS-CoV PLP; 330,000 tested, 0.19% active; AID 485353, 2010; Potency, µM (doses to about 32.9 µM), for inactives: top-dose activity, positive = growth rescue, actives largely listed as activators; S. cerevisiae expressing SARS-CoV PLpro, growth rescue; note: potency is the fitted concentration of half-maximal effect; 0% is about no effect; nearly all actives have a fitted effect of over 55% in size
Pf growth 48h: Primary qHTS for delayed death inhibitors of the malarial parasite plastid, 48 hour incubation; P. falciparum luciferase growth in erythrocytes, 48 h; Potency, µM (titrated, usually from 28.7 µM), inactives show at the top dose activity change, negative = inhibition, most hits filed as inhibitors; 310,000 tested, 5.9% active; active = well fitted inhibition curve with a large enough effect; inconclusive = small, poorly fitted or top-dose-only effect, or another doubt; inactive = no such curve, though single readings can be large or run the other way; note: potency is the fitted concentration of half-maximal effect; % is set by controls: 0 for no effect and ±100 for the full control effect
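Luciferase-expressing parasites in RBCs, 2% Hct / 0.1% parasitemia final; RPMI 1640 + 0.5% Albumax; 37 C, 5% CO2, one generation; luminescence read-out, lower signal = inhibition.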
CHX counter: Cycloheximide Counterscreen for Small Molecule Inhibitors of Shiga Toxin. 300,000 tested, 12% active. cell reporter, cycloheximide protein synthesis inhibition counterscreen. max response, %; in the data active = max response mostly above about 13%, no sharp cut-off; inactive = mostly below about 14%; note: read at 38.3 µM for the half of the compounds with a filed dose; 0% is about no effect
Shiga inhibitor: A qHTS for Small Molecule Inhibitors of Shiga Toxin; Vero cells, Shiga toxin protein synthesis inhibition reporter; inhibition, % at 38.7 µM; 290,000 tested, 9.2% active; AID 2315, 2010; in the data active = inhibition mostly above about 28%, no sharp cut-off; inactive = mostly below about 43%; note: 0% is about no effect
Pf growth 96h: Primary qHTS for delayed death inhibitors of the malarial parasite plastid, 96 hour incubation | 320,000 tested, 6.9% active | Potency, µM (top dose mostly 28.7 µM), for inactives: at the top dose activity change, negative = inhibition, actives largely listed as inhibitors | P. falciparum luciferase reporter growth, 96 h; active = well fitted inhibition curve with a large enough effect; inconclusive = small, poorly fitted or top-dose-only effect, or another doubt; inactive = no such curve, though single readings can be large or run the other way; note: potency is the fitted concentration of half-maximal effect; % is set by controls: 0 for no effect and ±100 for the full control effect
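Two parasite generations (96 h, 37 C, 5% CO2) of compound exposure in infected erythrocytes (0.05% parasitemia, 2% hematocrit). Luciferase-reporter P. falciparum; decreased luminescence indicates inhibited growth, aimed at apicoplast-acting delayed death.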
NS1 inh: qHTS Assay for Inhibitors of Influenza NS1 Protein Function. Potency, µM (highest dose often 46.1 µM), for inactives: at the highest dose activity, positive = more growth. 270,000 tested, 0.4% active; note: potency is the fitted concentration of half-maximal effect; actives are rising curves; nearly all actives have a fitted effect of over 50% in size
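Growth recovery, yeast-based: influenza A NS1 expressed in S. cerevisiae causes slow growth, and suppressors are detected by OD600. The parent strain without NS1 is used as positive control.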
* marks the source's active call; other numbers are inactive results; ? = inconclusive; . = not tested or not shown; [ ] = dose if it differs, or a comment. Unless noted, calls come from the whole dose curve.

SMILES | SARS PLpro yeast | Pf growth 48h | CHX counter | Shiga inhibitor | Pf growth 96h | NS1 inh
C#CCOCCOCCOCCNc1nc(N2CCOCC2)nc(N2CCN(C(=O)[C@H](Cc3ccc(O)cc3)n3cc([C@@H](N)CC(C)C)nn3)CC2)n1 | 0% | 5.2µM* | -2 | -17 | 12µM* | 1%
Fc1ccc(Br)cc1C1C=C(c2ccc(Br)s2)Nc2ncnn21 (centres undefined) | -5% | -7% | 8 | -1 | 131% | -4%
CCC(=O)NC(C)C(c1cccs1)N1CCOCC1 (centres undefined) | . | . | . | . | . | 10%
CC(C)NC(=S)N/N=C/c1cccs1 | ? | . | 8 | -8 | 3.3µM* | 14%
CCN(CC)CCCNc1nc(-c2ccccc2)nc2ccccc12 | 10% | ? | -3 | -2 | ? | 2%
COc1ccc(NC(=O)c2[nH]c(C)c(C(C)=O)c2C)cc1S(=O)(=O)Nc1ccc(Br)cc1 | 0% | ? | -2 | 11 | ? | 4%
Cc1ccc(C(=O)C2CCN(CC(=O)Nc3nc(C)cs3)CC2)cc1 | 0% | 0% | -4 | -20 | 18% | -15%
Cc1ccc2oc(=O)c3cnn(CC(=O)NC4CCN(Cc5ccccc5)CC4)c3c2c1 | 4% | . | -5 | -13 | 2.3µM* | -2%
COc1ccc(N(C)C(=O)c2cc3c(s2)-c2c(C)cccc2OC3)c(OC)c1 | -3% | ? | 9 | 6 | ? | -1%
CC(C)C[C@H](NC(=O)N1CC(=O)Nc2ccccc21)C(=O)N1CCC(C(=O)O)CC1 | 1% | 17% | -3 | -5 | 20% | -1%
CCOc1cccc(-c2nnc3sc(C4CCCCC4)nn23)c1 | -8% | 9.3µM* | -3 | -8 | 10µM* | -1%
CCOC(=O)c1c(C)[nH]c(-c2csc(C)n2)c1C | -6% | 60% | 33* | 62* | 83% | -4%
CCOc1ccc(NC(=O)Cn2c(=O)n(CCCC(=O)NC3CCN(Cc4ccccc4)CC3)c(=O)c3ccccc32)cc1 | 0% | 5.2µM* | -3 | -4 | -22% | -7%
Oc1ccc(Cl)cc1CNc1cccc2cccnc12 | -13% | ? | -1 | -1 | 147% | -118%
O=C(c1ccc(-c2nnc(-c3ccccc3)o2)cc1)N1CCCCCC1 | -2% | 85% | 15 | 83* | 52% | -13%
Cc1ccc(-c2cc(C(=O)NCCCn3ccnc3)no2)cc1 | 1% | -19% | 26* | 50* | 3% | 2%
Cc1cnc(C(=O)OCC(=O)c2c[nH]c3ccccc23)cn1 | -2% | 13µM* | . | . | ? | .
CCCN1C(=O)/C(=C/c2nc3ccccc3c(=O)[nH]2)c2ccccc21 | -4% | ? | -1 | 22 | ? | 12%
Cc1nn(CC(=O)N2CCN(c3ccc(Cl)cc3)CC2)c(=O)c2cccn12 | -2% | -5% | -1 | -8 | ? | 7%
CCCCCSc1nc2c(c(=O)[nH]c(=O)n2C)n1C(C)C | -5% | ? | -5 | -9 | 12µM* | -14%
C[C@]12C=CC(=O)C=C1CC[C@@H]1[C@@H]2CC[C@@]2(C)[C@H]1CC[C@]2(C)O | . | -22% | -4 | -6 | ? | .
C=CCn1c(SCc2cc(=O)n3cc(C)ccc3n2)nnc1-c1ccc(F)cc1 | 5% | -27% | 7 | -3 | 5.2µM* | -16%
COCCn1c(C)cc(C(=O)COC(=O)c2[nH]c(C)c(C(C)=O)c2C)c1C | 2% | ? | . | . | ? | .
CCCOc1ccc(-c2c(=O)n(OCC(=O)OCC)c3ccccc3[n+]2[O-])cc1 | -3% | 20% | 39* | 59* | 5% | -3%
CCOc1ccccc1OCC(=O)Nc1ccc(N2CCOCC2)cc1N1CCOCC1 | -2% | ? | . | . | -29% | .
SMILES | SARS PLpro yeast | Pf growth 48h | CHX counter | Shiga inhibitor | Pf growth 96h | NS1 inh
NC(=S)c1ncc(C(F)(F)F)cc1Cl | 1% | 13% | 0 | -7 | -5% | -1%
CN(C(=O)COC(=O)/C=C/c1cn(-c2ccccc2)nc1-c1ccc2c(c1)OCCO2)C1CCS(=O)(=O)C1 (centres undefined) | 0% | ? | -3 | -5 | 12µM* | .
CCCCC1=CC2=CC(=O)C(C)(OC(=O)CC)C(=O)C2=CN1CCCCO (centres undefined) | -1% | 42% | -5 | -4 | ? | 4%
COc1ccc(Nc2ncnc3c2c(C)c(C)n3CCO)cc1 | -2% | 131% | 48* | 72* | 270% | 2%
COc1ccccc1N1CCN(C(=O)Nc2cccc(Cl)c2)CC1 | 2% | . | 26 | 28 | -20% | -11%
CCOC(=O)C1(CCOc2ccccc2)CCN(Cc2cccc(OC)c2OC)CC1 | 3% | ? | -2 | -25 | 10µM* | -9%
CCc1ccc(OCC(=O)O/N=C(\N)c2ccncc2)cc1 | -6% | 54% | 62* | 76* | ? | -32%
COc1ccc(NCC(=O)N/N=C/c2ccc3c(c2)OCCO3)cc1 | 2% | 27% | 22* | 44 | 0% | 13%
C/C(=C\c1ccccc1)C(=O)Nc1nccs1 | -1% | 244% | 49* | 152* | 0% | .
Cc1c(NC(=O)c2ccc(Cl)nc2)cccc1-c1nc2cccnc2s1 | -5% | ? | -1 | 7 | ? | -91%
O=C(/C=C/c1cccs1)N1CCCC1 | -2% | 36% | 16* | 46* | 32% | -2%
CC1CC2(CCCCC2)Nc2ccc3ccccc3c21 (centres undefined) | 2% | 10µM* | -2 | 10 | -21% | -4%
CCOC(=O)c1c(C)nc2sc3c(=O)n(-c4ccc(C(C)=O)cc4)cnc3c2c1-c1ccc(OC)cc1 | 3% | -6% | 2 | -6 | 16% | 12%
Cc1ccc2nc(NC(=O)CCCC(=O)O)sc2c1 | 0% | -39%[1.15 µM] | -3 | 6 | ? | 3%
COc1ccc(C2CC(c3cccs3)=NN2S(C)(=O)=O)cc1OC (centres undefined) | 0% | -10% | -1 | 28 | 6% | 5%
O=C(CC1CCCCC1)Nc1ccc(-c2ccc3nncn3n2)cc1 | 2% | -9% | 6 | -6 | -23% | .
O=C(Nc1ccccc1N1CCOCC1)c1ccccc1NS(=O)(=O)c1ccc(F)c(F)c1 | -21% | . | 0 | -15 | 0% | -6%
CC1(C)Cc2c(C#N)c(SCCC#N)nc(N3CCOCC3)c2CO1 | 1% | ? | -2 | -2 | ? | 4%
O=C1N/C(=C\c2ccc(O)cc2)C(=O)c2ccccc21 | -39% | ? | 34* | 42 | 37% | 10%
